{
  "source": "PubChem BioAssay AID651719",
  "about": "(The Scripps Research Institute Molecular Screening Center, 2012)",
  "note": "In all, about 360,000 compounds went through this assay and about 1,600 (0.44%) were called active. What follows is part of a selection rich in actives, with near analogues and random picks from the rest. Unmarked numbers belong to inactive results.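 Rule for the calls: active = inhibition above the screen-wide average plus 3 SD (cut at about 13% in these data); inactive = the rest.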",
  "data": [
    {"target": "Galanin receptor type 3 (Homo sapiens) (UniProt O60755)", "sequence (O60755 1-299 limits assumed)": "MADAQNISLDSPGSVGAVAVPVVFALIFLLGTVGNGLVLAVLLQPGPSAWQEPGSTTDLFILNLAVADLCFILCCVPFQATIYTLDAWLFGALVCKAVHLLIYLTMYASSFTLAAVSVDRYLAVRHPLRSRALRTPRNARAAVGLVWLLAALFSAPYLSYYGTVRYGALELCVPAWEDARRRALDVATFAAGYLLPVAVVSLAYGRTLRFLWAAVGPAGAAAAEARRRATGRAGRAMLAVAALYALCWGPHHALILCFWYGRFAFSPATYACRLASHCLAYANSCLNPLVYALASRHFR", "assay": "GalR3 antagonists in HEK293 cells, primary screen, cell-based, fluorescence readout (AID 651719);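 note: forskolin and galanin both at EC90 stimulate the cells; cAMP rise reported by CNG channel membrane potential dye signal; 0% = forskolin plus galanin with DMSO and 100% = forskolin alone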", "settings": "HEK293 GalR3-CNG cAMP membrane potential fluorescence; at 3 µM; stronger effect = higher value; galR3 body fused to GalR1 C-terminus", "values": [
      {"molecule": "COc1ccc(C2CC(=O)Nc3sc(=N)c4c(N)c(C#N)c(N)nc4c32)cc1OC", "note": "(stereo unspecified)", "inhibition": "64.7% (active)"},
      {"molecule": "COc1ccc(OC)c(NC(=O)CSc2nc(N)c(-c3ccccc3)c(=O)[nH]2)c1", "inhibition": "29.8% (active)"},
      {"molecule": "COc1ccc(C2Nc3ccccc3C(=O)N2Cc2ccccc2)cc1Cn1nnc2ccccc21", "note": "(stereo unspecified)", "inhibition": "-2.99%"},
      {"molecule": "Cc1c(C=O)c2ccccc2n1CCOc1ccccc1", "inhibition": "2.42%"},
      {"molecule": "CCCNC(=O)C1(C)CCN1C(=O)Cc1ccc(-c2ccccc2)cc1", "note": "(stereo unspecified)", "inhibition": "-4.21%"},
      {"molecule": "CCOc1ccc(Br)cc1CSC(=N)N", "inhibition": "58.7% (active)"},
      {"molecule": "CCOc1ccc(C(=O)Nc2ccc(CN3CCOCC3)cc2)cc1Cl", "inhibition": "-8.84%"},
      {"molecule": "COc1ccccc1NC(=S)N1CCN(C(c2ccccc2)c2ccccc2)CC1", "inhibition": "-3.76%"},
      {"molecule": "CCc1c(C)nc(SCC(=O)NC2CCCC2)[nH]c1=O", "inhibition": "-6.61%"},
      {"molecule": "COC(=O)[C@H](CC(C)C)NS(=O)(=O)c1c(F)cccc1F", "inhibition": "-4.91%"},
      {"molecule": "C[C@@H]1ON(C)[C@H]2C[C@H]3c4cc(N5CCOCC5)ccc4CCN3C[C@@H]12", "inhibition": "-4.65%"},
      {"molecule": "COc1ccccc1-c1c(C#N)c(N)nc2c1CCC2", "inhibition": "-3.19%"},
      {"molecule": "c1ccc(CNc2ncnc3[nH]ncc23)cc1", "inhibition": "-4.19%"},
      {"molecule": "COC(=O)Cc1nnn2c1[C@H](C)[C@H](c1ccccc1Br)OCC2", "inhibition": "-3.41%"},
      {"molecule": "COc1ccccc1Cc1c(-c2ccc(F)cc2)nc2ccc(C)cn12", "inhibition": "-8.12%"},
      {"molecule": "COc1cccc(C(=O)OCC(=O)c2[nH]c(C)c(C(C)=O)c2C)c1", "inhibition": "-7.96%"},
      {"molecule": "CC1CCCN(c2cccc3c2S(=O)(=O)N(Cc2ccc(F)cc2)[C@@H](C)[C@H](c2ccccc2)O3)C1", "note": "(stereo partly specified)", "inhibition": "-4.47%"},
      {"molecule": "CCN1/C(=C\\c2ccc3ccccc3[n+]2CC)Sc2cc(C)ccc21", "inhibition": "45.8% (active)"},
      {"molecule": "CC(C)(CNC(=O)c1ccc(Cl)c(S(=O)(=O)N2CCc3ccccc3C2)c1)N1CCOCC1", "inhibition": "98.3% (active)"},
      {"molecule": "C[C@H](O)[C@@H]1CN2CCc3ccc(-c4ccc5c(c4)OCO5)cc3[C@@H]2C[C@@H]1N(C)C(=O)C1CCCCC1", "inhibition": "-7.4%"},
      {"molecule": "Clc1cccc2c1C1CC2CCN1Cc1ccccc1", "note": "(stereo unspecified)", "inhibition": "-7.78%"},
      {"molecule": "Cc1cccc(NC(=O)c2ccc(S(=O)(=O)N(C)c3ccccc3)cc2)n1", "inhibition": "-6.82%"},
      {"molecule": "O=C(Nc1c(Cl)c(C2CC2)nn1-c1ccccc1)C(Cl)(Cl)Cl", "inhibition": "-6.45%"},
      {"molecule": "O=C(O)Cn1c(Cc2ccccc2)nc2ccccc21", "inhibition": "-10.6%"},
      {"molecule": "N#CC1=C(N)Oc2n[nH]c(CSc3ccccc3)c2C12C(=O)Nc1ccccc12", "note": "(stereo unspecified)", "inhibition": "-2.39%"},
      {"molecule": "O=S1(=O)c2c(cccc2N2CCCC2)O[C@H](COCc2ccccc2)CN1C1CC1", "inhibition": "-3.31%"},
      {"molecule": "CC(C)(C)NCc1cc(Br)ccc1OC1CCCC1", "inhibition": "-9.54%"},
      {"molecule": "O=C(NCC(=O)N(CC1CCCO1)C(C(=O)NC1CCCCC1)c1ccccc1)c1ccco1", "note": "(stereo unspecified)", "inhibition": "-3.5%"},
      {"molecule": "COc1ccc(Cl)cc1NC(=O)[C@@H]1CCCN1C(=O)c1cccs1", "inhibition": "-4.08%"},
      {"molecule": "c1ccc(Cc2ccc(OCCn3ccnc3)cc2)cc1", "inhibition": "44.4% (active)"},
      {"molecule": "COc1ccc(-c2csc(-c3cccs3)n2)cc1OC", "inhibition": "14.8% (active)"},
      {"molecule": "CCOC(=O)N1CCN(Cc2nc3cc(NC(C)=O)ccc3n2C)CC1", "inhibition": "-9.27%"},
      {"molecule": "O=C1COc2ccc(C(=O)COC(=O)CCOc3ccccc3)cc2N1", "inhibition": "-1.45%"},
      {"molecule": "CCN(CC(=O)NCc1ccc(Cl)cc1)C(=O)c1c(C)noc1C", "inhibition": "-4.16%"},
      {"molecule": "CCCCCCCCN1C(=O)[C@@H](CC(=O)NCCCC)C[C@@]2(C(=O)OC)C1=C[C@H](C(C)(C)C)O[C@@H]2C", "inhibition": "-5.71%"},
      {"molecule": "Cc1ccc2nc(CN(C)C(=O)[C@@H](Cc3ccccc3)NC(=O)[C@H]3O[C@@H](n4ccc(=O)[nH]c4=O)[C@H](O)[C@@H]3O)[nH]c2c1", "inhibition": "-7.44%"},
      {"molecule": "O=C(O)Cn1cnc2c(NCc3ccccc3)ncnc21", "inhibition": "-5.71%"},
      {"molecule": "CCOc1ccc(C(C)=O)cc1COC(=O)CNC(=O)c1cccs1", "inhibition": "-0.09%"},
      {"molecule": "CSc1nc2c(c(=O)[nH]1)C(c1cccc(Cl)c1Cl)CC(=O)N2", "note": "(stereo unspecified)", "inhibition": "12.2%"},
      {"molecule": "Cc1cc(Br)cn2c(Cc3ccccc3C(F)(F)F)c(-c3ccc(C#N)cc3)nc12", "inhibition": "-0.22%"},
      {"molecule": "COC(=O)c1cccc([N+](=O)[O-])c1CS(=O)(=O)c1ccc(C)cc1", "inhibition": "13.8% (active)"}
    ]}
  ]
}
